Source: PubChem (several laboratories)
sEH activator: soluble epoxide hydrolase activators, primary screen, biochemical, human sEH. 91,000 compounds, 0.04% hits. purified human sEH enzymatic activity, activator screen. AID 717, 2007. Bifunctional epoxide hydrolase 2 (Homo sapiens), P34913. activation, % at 2 µM; in the data active = activation above about 37%
CYP2C9 inhib: blockers of cytochrome P450 2C9 activity – biochemical, luminescence, ADME assay, primary screen. P11712. CYP2C9 Supersomes, luciferin-H conversion. inhibition, % at 5 µM. 96,000 compounds, 20% hits;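 active = blocking of liver enzyme CYP2C9 beyond about 50% at 5 µM, limit read from the data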
CYP2C9 activ: human CYP2C9 activators, primary screen, biochemical, luminescence; Cytochrome P450 2C9 (Homo sapiens), P11712; recombinant CYP2C9, luciferin-H conversion; hits give high values; factor 1 = untreated enzyme, 0 = blocked; activation factor at 5 µM; 96,000 compounds, 1.4% hits;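 active = activation factor of 2 or more for CYP2C9 at a 5 µM dose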;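 note: 0 = sulfaphenazole-blocked wells and 1 = vehicle-only wells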
CYP2C19 inh: blockers of cytochrome P450 2C19 activity – biochemical, luminescence, ADME assay, primary screen; inhibition, % at 5 µM; CYP2C19 Supersomes, luciferin-H EGE luminescence, 30 min; 96,000 compounds, 21% hits; AID 778, 2007;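 active = CYP2C19 inhibition above a set limit at 5 µM in the primary screen, cut at about 50% in these data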;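 note: plate controls were negative control wells for no effect and 2.5 mM tranylcypromine positive control for full effect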
Target sequence (P33261 whole entry, looked up): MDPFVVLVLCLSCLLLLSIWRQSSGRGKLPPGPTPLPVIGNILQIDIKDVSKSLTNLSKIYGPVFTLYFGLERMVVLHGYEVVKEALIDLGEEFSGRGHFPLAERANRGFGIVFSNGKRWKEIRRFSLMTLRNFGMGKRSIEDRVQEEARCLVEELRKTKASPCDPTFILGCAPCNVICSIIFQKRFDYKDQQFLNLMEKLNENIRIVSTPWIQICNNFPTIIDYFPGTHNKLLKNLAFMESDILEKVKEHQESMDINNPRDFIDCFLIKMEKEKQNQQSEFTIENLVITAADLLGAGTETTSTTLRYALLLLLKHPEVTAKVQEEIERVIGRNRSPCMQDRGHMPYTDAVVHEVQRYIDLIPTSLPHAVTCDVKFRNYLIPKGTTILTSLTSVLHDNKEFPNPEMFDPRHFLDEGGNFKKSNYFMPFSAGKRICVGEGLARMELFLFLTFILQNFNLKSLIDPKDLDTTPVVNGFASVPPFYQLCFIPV
sEH inhibitor: soluble epoxide hydrolase inhibitors, primary screen, biochemical, human sEH. recombinant human sEH enzymatic activity assay. 91,000 compounds, 0.34% hits. inhibition, % at 2 µM. AID 707, 2007. Bifunctional epoxide hydrolase 2 (Homo sapiens), P34913; in the data active = inhibition above about 80%
CYP2C19 activ: human CYP2C19 activators, primary screen, biochemical, luminescence; Cytochrome P450 2C19 (Homo sapiens), P33261; recombinant CYP2C19, luciferin-H EGE luminescence; hits give high values; 0 = fully inhibited enzyme, 1 = untreated enzyme; activation factor at 5 µM; 96,000 tested, under 10 active;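 active = activation factor of at least 2 at 5 µM in the primary screen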;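 note: 0 = wells with 2.5 mM tranylcypromine and 1 = vehicle-only wells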
Starred values were filed as active, the others as inactive; x = no result shown. Compounds with a hit are over-represented: about 27% of the library has one in this group of screens.

SMILES | sEH activator | CYP2C9 inhib | CYP2C9 activ | CYP2C19 inh | sEH inhibitor | CYP2C19 activ
COc1ccccc1C(=O)Nc1ccc(S(=O)(=O)Nc2cc(C)nc(C)n2)cc1 | -9.7 | 55.9* | 0.4 | 0.2 | 8.1 | 1
COc1cc(C(=O)OCc2cc3ccccc3[nH]c2=O)cc(OC)c1OC | 3.1 | x | x | x | -3.0 | x
CCc1ccc2[nH]c(=O)c(C(c3nnnn3CCOC)N3CCN(c4ccccc4F)CC3)cc2c1 (centres undefined) | x | 17.3 | 0.8 | 53.8* | x | 0.5
Cc1nn(CC(O)c2ccccc2)c(C)c1Br (centres undefined) | 16.9 | -2.4 | 1 | 42.2 | -14.2 | 0.6
N#Cc1cnn(CC2CCCCC2)c1N | x | 29.0 | 0.7 | 48.2 | x | 0.5
CCOc1ccc(NC(=O)CN(C)CC(=O)Nc2ccccc2C#N)cc1OCC | -6.0 | 11.0 | 0.9 | 16.2 | 7.1 | 0.8
Cc1cccc(-c2c3c(=O)n(C)c(=O)n(C)c3cn2-c2ccccc2O)c1 | x | 71.3* | 0.3 | 8.5 | x | 0.9
Cc1cc(C(=O)CN2C(=O)NC3(CCCc4ccccc43)C2=O)c(C)n1C (centres undefined) | 6.7 | 72.5* | 0.3 | 31.6 | -8.0 | 0.7
Cc1ccccc1OCC(=O)Nc1cccc(N(C)S(C)(=O)=O)c1 | -6.5 | 78.6* | 0.2 | 68.8* | 4.7 | 0.3
CN1CCN(C2=C(Cl)C(=O)N(c3ccc(Cl)c(Cl)c3)C2=O)CC1 | x | 37.7 | 0.6 | 78.9* | x | 0.2
CC1=C(C(=O)Nc2cc(-c3cccc(F)c3)[nH]n2)C2(CCCCC2)OC1=O | x | 83.1* | 0.2 | 51.6* | x | 0.5
Brc1ccc(Oc2ncc(CN3CCOCC3)s2)cc1 | -11.8 | 20.5 | 0.8 | 80.2* | 10.8 | 0.2
CC12CC3CC(C)(C1)CC(C(=O)NC(=S)N1CCOCC1)(C3)C2 | 0.4 | -4.1 | 1 | 5.3 | 3.7 | 0.9
COc1ccccc1OCC(=O)NCC1CCCCC1 | 2.0 | -11.1 | 1.1 | 94.7* | 1.0 | 0.1
O=C(Nc1cnn(Cc2ccc(Cl)c(Cl)c2)c1)C12CC3CC(CC(C3)C1)C2 | -33.9 | x | x | x | 32.3 | x
CCOCCn1c(SCc2cccc(C)c2)nc2c1c(=O)[nH]c(=O)n2C | -2.6 | 43.5 | 0.6 | 30.5 | 6.0 | 0.7
COc1ccc(NS(=O)(=O)c2cccs2)c(OC)c1 | 7.5 | -67.9 | 1.7 | 54.9* | -7.3 | 0.5
O=C1C2C3c4ccccc4C(c4ccccc43)C2C(=O)N1Cc1cccnc1 (centres undefined) | -1.4 | 26.5 | 0.7 | 67.5* | 1.7 | 0.3
Cc1ccc(NC(=O)/C(=C\c2ccccc2)NC(=O)/C=C/c2ccccc2)cc1 | -8.4 | 39.1 | 0.6 | -0.1 | 6.6 | 1
Cc1ccc(C(=O)COC(=O)c2cnccn2)cc1 | -2.2 | -0.7 | 1 | 3.9 | 0.3 | 1
CCC1CCCCN1C(=O)Cn1c(=O)oc2ccccc21 (centres undefined) | x | 12.3 | 0.9 | 83.3* | x | 0.2
O=C(Oc1ccc2cccc(OC(=O)N3CCOCC3)c2c1)N1CCOCC1 | -3.1 | 12.9 | 0.9 | 1.4 | 2.1 | 1
CCCc1cc(=O)[nH]c(SCC(=O)N2CCC(C(=O)OCC)CC2)n1 | -1.7 | 26.1 | 0.7 | 21.7 | 2.6 | 0.8
COc1ccc(NC(=O)C2CCC(=O)N2S(=O)(=O)c2ccc(C)cc2)c(OC)c1 (centres undefined) | -0.4 | -66.9 | 1.7 | 13.3 | -1.6 | 0.9
CCN(CCCNC(=O)c1ccc(N2CCCC2=O)cc1)c1cccc(C)c1 | x | 13.2 | 0.9 | 29.8 | x | 0.7
O=C(Oc1cccc(NC(=O)c2ccco2)c1)c1ccc(Br)c(S(=O)(=O)N2CCCCC2)c1 | 11.5 | 47.6 | 0.5 | 26.4 | -10.7 | 0.7
COc1ccc(N(CC(=O)NCC2CCCO2)S(=O)(=O)c2c(C)noc2C)cc1 (centres undefined) | x | 11.3 | 0.9 | 31.2 | x | 0.7
Cc1ccc(N2CC(C(=O)NCc3ccc4c(c3)OCO4)CC2=O)cc1C (centres undefined) | 4.0 | -123.5 | 2.2* | 8.2 | -1.9 | 0.9
Cc1nc2sc(C(c3ccc(Cl)cc3)N3CCN(c4ccccc4F)CC3)c(O)n2n1 (centres undefined) | -9.9 | 49.2 | 0.5 | 67.3* | 12.6 | 0.3
